Several values for one entry are separate records, joined by “and”; a condition that tells them apart may be missing. Equal entries are not always repeated. About 5,800 (36%) of roughly 16,000 compounds were called active. About 23% were inconclusive and are not listed. The call rests on the fitted dose curve; in most records, active means well fitted curve in the direction sought with a large enough effect; inconclusive means small, poorly fitted or top-dose-only effect, or effect the other way; inactive means no such curve, though single readings can be large or run the other way. This is one part of the list. Where a structure was tested more than once in an assay, its records may differ in their call.

The record followed here is PubChem BioAssay AID1851 (National Center for Advancing Translational Sciences (NCATS), 2009).
On the % scale 0 is the no-effect control and ±100 the full control effect.

In this experiment the target is Cytochrome P450 2C19 (Homo sapiens) (UniProt P33261). In words: Cytochrome panel assay with activity outcomes. As to conditions: recombinant CYP, pro-luciferin dealkylation, luminescence, p450-cyp2c19; series mostly up to 57.1 µM.
Cytochrome P450 2C19 (Homo sapiens), sequence (P33261 whole entry, looked up): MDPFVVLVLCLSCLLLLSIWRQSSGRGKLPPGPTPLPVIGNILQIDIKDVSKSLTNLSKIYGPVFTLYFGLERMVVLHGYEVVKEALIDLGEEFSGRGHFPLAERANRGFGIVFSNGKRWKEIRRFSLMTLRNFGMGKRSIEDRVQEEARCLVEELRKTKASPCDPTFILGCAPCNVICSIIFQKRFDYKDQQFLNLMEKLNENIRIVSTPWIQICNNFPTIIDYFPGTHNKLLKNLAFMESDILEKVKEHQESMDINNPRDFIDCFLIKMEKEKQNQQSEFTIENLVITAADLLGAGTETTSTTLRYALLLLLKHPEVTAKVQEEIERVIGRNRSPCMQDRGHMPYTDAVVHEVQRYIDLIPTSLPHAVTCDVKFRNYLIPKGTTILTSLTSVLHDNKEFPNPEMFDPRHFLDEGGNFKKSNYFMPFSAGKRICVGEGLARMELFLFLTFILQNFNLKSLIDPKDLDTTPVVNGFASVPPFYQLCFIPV
On to `CC(C)CCN1C(=O)c2ccc(-c3nc4ccccc4c(=O)o3)cc2C1=O`, for which the AC50 is 14100 nM (active).
On to `c1cc2c(cc1C(N1CCNCC1)N1CCNCC1)OCO2`, for which the activity, negative = inhibition is 14.2% [at 11.4 µM] (inactive).
For the molecule `Cc1ccc(S(=O)(=O)O[C@@H]2[C@H]([C@@H]3COC(C)(C)O3)O[C@H]3OC(C)(C)O[C@@H]32)cc1`, the activity, negative = inhibition was 45.2% [at 11.4 µM] (inactive).
`CCCCOC(=O)Nc1ccc(C)c(Cl)c1`: the AC50 is 2000 nM (active).
For `CO[C@H]1COC(=O)[C@H](C)COC(=O)[C@@H](Cc2ccccc2)NC(=O)C/C=C\[C@H]1C`, the activity, negative = inhibition is -17.9% [at 11.4 µM] (inactive).
On the same count and under the same terms, as for `O=C(O)c1ccc(/C=N\N=C2c3ccccc3-c3ccccc32)cc1`, the figure is 19.5% [at 11.4 µM] (inactive).
For `COc1ccc(-c2ccc(=O)n(CC(=O)Nc3nnc(C(C)C)s3)n2)cc1OC`, the AC50 result is “inactive”.
On the same count and under the same terms, as for `c1ccc(CSc2ncnc3c2sc2nc(N4CCOCC4)c4c(c23)CCCC4)cc1`, the figure is 7080 nM (active).
Consider `O=Nc1c(O)n(Cc2ccc(Cl)cc2)c2ccccc12`, for which the AC50 was 794 nM (active).
The same measure, in the same setting: as for `COc1ccccc1CNc1ncnc2ccc(-c3ccccc3CN(C)C)cc12`, the entry is “inactive”; as for `Cc1cc([N+](=O)[O-])ccc1NCc1ccccc1`, 2000 nM (active).
Turning to `Cc1ccc(NCCC(=O)c2ccc(Cl)cc2)cc1C`, the AC50 was 1260 nM (active).
Still for that read-out and setting: as for `CNC[C@H](O)[C@H](O)[C@H](O)[C@H](O)CO`, the entry is “inactive”.
On to `Cc1ccn2cc(CSc3ccccc3N)nc2c1`, for which the AC50 is 2510 nM (active).
Turning to `Cc1ccc(C)c(NC(=O)Cn2c([N+](=O)[O-])cnc2C)c1`, the AC50 result was “inactive”.
The same measure, in the same setting: as for `CC(=O)Nc1ccc(N2C(=O)CC(c3ccccc3)CC2=O)cc1`, the entry is “inactive”.
Same read-out and setting: as for `O=C1CC(N2CCOCC2)C(=O)N1c1cccc(Cl)c1` (configuration not stated), the figure is 8910 nM (active).
Turning to `O=C(/C=C\C=C/c1ccc2c(c1)OCO2)N1CCCCC1`, the AC50 result is “inactive”.
`COc1ccc2c(CC(=O)NCC3CCC(C(=O)O)CC3)cc(=O)oc2c1` (configuration not stated): the AC50 result is “inactive”.
Regarding `O=C1c2c(O)cc(O)cc2O[C@@H](c2ccc(O)c(O)c2)[C@H]1O`, the AC50 entry was “inactive”.
The same measure, in the same setting: as for `COc1ccc(CNc2ccnc(-c3ccc4c(c3)OCO4)n2)c(OC)c1`, the figure is 2510 nM (active); as for `COc1ccccc1CNc1ccnc(-c2ccc3c(c2)OCO3)n1`, 3160 nM (active); as for `CCOc1cc(NC(=O)c2cccs2)c(OCC)cc1NC(=O)c1ccco1`, “inactive”.
Regarding `Cc1ccc(NC(=O)CCC(=O)c2ccc(F)cc2)cc1Cl`, the AC50 was 3980 nM (active).
In the case of `COc1cccc(Cn2c(=O)c(-c3cccs3)nc3cnc(Nc4cccc(OC)c4)nc32)c1`, the AC50 entry is “inactive”.
With `O=C(O)/C(=C\c1ccc(O)cc1)c1cccc2ccccc12`, the activity, negative = inhibition is -11.8% [at 11.4 µM] (inactive).
As to `Cc1nc2cnc(Oc3ccccc3)nc2n(-c2ccccc2)c1=O`, the AC50 entry is “inactive”.
Still for that read-out and setting: as for `O=C(OC1CCN(c2ncc(C(F)(F)F)cc2Cl)CC1)c1ccccc1`, the figure is 11200 nM (active).
On the same count and under the same terms, as for `O=C(O)CCCC[C@H]1CCSS1`, the entry is “inactive”.
Same read-out and setting: as for `COc1cccc2cc3c(=O)oc4ccccc4c3nc12`, the figure is 3980 nM (active).
As for `FC(F)(F)c1ccccc1-c1cc(NCCN2CCOCC2)ncn1`, the AC50 result was “inactive”.
The same measure, in the same setting: in the case of `C#CCSc1nnc(-c2cc3c(C(F)(F)F)nn(C)c3s2)n1C` it was “inactive”.
Still for that read-out and setting: as for `CCC/C=C(\CCC)C(NC(=O)c1ccc(C(F)(F)F)cc1)c1ccccc1` (configuration not stated), the figure is 10000 nM (active); as for `CC(=O)N1CCC(=O)N(C(C)C)c2ccccc21`, “inactive”.
Same read-out and setting: in the case of `Cn1c(=O)c2[nH]cnc2n(C)c1=O` it was “inactive”; in that of `CCC/C=C(\CCC)C(NC(=O)Cc1ccccc1)c1ccc(C(=O)OC)cc1` (configuration not stated), 2510 nM (active).
Take `C[C@H](O/N=C1/[C@H]2O[C@@H]2[C@@H](O)[C@H]2[C@H]1CCn1c(=O)n(-c3ccccc3)c(=O)n12)c1cn([C@H](CO)Cc2ccccc2)nn1`: the activity, negative = inhibition was 20% [at 11.4 µM] (inactive) and 36.7% [at 11.4 µM] (inactive).
Take `Cc1nc(N2CCOCC2)nc(N2CCN(c3ccccc3)CC2)c1[N+](=O)[O-]`: the AC50 is 2240 nM (active).
Same read-out and setting: as for `CN1CCN(c2ncc3nc(CCc4ccccc4)c(=O)n(Cc4ccc(F)cc4)c3n2)CC1`, the entry is “inactive”; as for `COc1cccc(OC)c1OCCCN1CCOCC1`, “inactive”; as for `Cc1ccc(NC(=O)CCSc2nnc3ccccn23)cc1`, 794 nM (active).
On the same count and under the same terms, as for `Fc1cccc(C2NC(=S)NC3=C2N2CCC3CC2)c1` (configuration not stated), the entry is “inactive”.
For `CSC(=N)N`, the AC50 result was “inactive and 631 nM (active)”.
On the same count and under the same terms, in the case of `Cc1cccc(NC(=O)c2cccc(N3C(=O)C4C5CCC(C5)C4C3=O)c2)c1C` (configuration not stated) it was “inactive”.
For `Cc1ncn(-c2ccccc2O)c1C`, the activity, negative = inhibition is -11% [at 11.4 µM] (inactive).
For `Cc1ccc(NCCC(=O)c2ccc(Cl)cc2)cc1`, the AC50 was 1410 nM (active).
`O=C(O)CCC(=O)c1ccc2sc3ccccc3c2c1`: the activity, negative = inhibition was 9.52% [at 11.4 µM] (inactive).
Turning to `C[C@@H](c1ccccc1)N1C(=O)[C@H]2[C@@H]3[C@H](O)[C@H](O)CC(=O)[C@H]3CC[C@H]2C1=O`, the activity, negative = inhibition is 13.8% [at 11.4 µM] (inactive) and 0.79% [at 11.4 µM] (inactive).
Take `CCN(C(=O)CSc1nc2cc(C(=O)OC)ccc2c(=O)n1Cc1ccco1)c1cccc(C)c1`: the AC50 was 1410 nM (active).
On the same count and under the same terms, in the case of `O=C(NCCc1ccc(Cl)cc1)Nc1cccc(Cl)c1` it was 891 nM (active); in that of `CNC(=O)C(=O)NCCc1ccc(Cl)cc1`, 1120 nM (active); in that of `Cn1c(=O)c(-c2ccccc2)nc2cncnc21`, “inactive”.
`CCO/C([O-])=N/c1c[n+](N2CCOCC2)no1`: the AC50 result is “inactive”.
As for `CC(C)OC(=O)c1cc2ccccc2oc1=O`, the AC50 is 15800 nM (active).
Still for that read-out and setting: in the case of `Nc1nc(Cl)nc2c1ncn2[C@@H]1O[C@@H](CO)[C@@H](O)[C@H]1O` it was “inactive”.
The same measure, in the same setting: in the case of `CC(=O)c1cc2ccccc2oc1=O` it was “inactive”; in that of `O=C(O)[C@H]1C[C@H](C(=O)O)N1`, “inactive”.
The same measure, in the same setting: in the case of `COn1c(-c2ccccc2)nc2c1CCc1nonc1-2` it was 15800 nM (active).
`COc1ccc([N+](=O)[O-])cc1NCc1ccccc1C`: the AC50 was 2820 nM (active).
`Oc1cc2c(c(Cl)c1O)CCNC[C@H]2c1ccccc1`: the AC50 result was “inactive”.
Still for that read-out and setting: as for `C#CCn1c(=O)c2c(ncn2C)n(C)c1=O`, the entry is “inactive”; as for `COc1ccc(N(CC(=O)NCc2cccc(OC)c2)S(=O)(=O)c2c(C)noc2C)cc1`, 2000 nM (active).
With `Cc1ccc2c(c1)/C(=N/OC(=O)c1ccc(F)cc1)CCS2`, the AC50 result is “inactive”.
As to `Cc1cc(C)c[n+](CC(=O)c2cc3ccccc3oc2=O)c1`, the AC50 entry was “inactive”.
The same measure, in the same setting: in the case of `CCn1c2ccccc2c2cc(NC(=O)CSc3nnc(-c4ccc(OC)c(OC)c4)n3N)ccc21` it was 7940 nM (active); in that of `O=C(CCCNS(=O)(=O)c1cccc2nsnc12)NCCc1ccccc1`, 6310 nM (active); in that of `CSc1nc2ccccc2cc1/C=C(\C#N)c1ccc(Cl)cc1Cl`, 22400 nM (active).
On the same count and under the same terms, in the case of `CSc1nc2ccccc2cc1/C=C(\C#N)c1ccccc1` it was 11200 nM (active).
The same measure, in the same setting: as for `CSc1nc2ccccc2cc1/C=C(\C#N)c1cccc(Cl)c1`, the figure is 15800 nM (active); as for `CSc1nc2ccccc2cc1/C=C(\C#N)c1cccc(C)c1`, 3550 nM (active).
Take `CCCOc1ccc(C(=O)CCNc2ccc(C)c(Cl)c2)cc1`: the AC50 is 398 nM (active).
Regarding `O=C(Cc1ccccc1)NC(NCCc1ccccc1)C(Cl)(Cl)Cl` (configuration not stated), the AC50 is 794 nM (active).
Consider `CCC/C=C(\CCC)C(NC(=O)c1cccs1)c1ccc(C(F)(F)F)cc1` (configuration not stated), for which the AC50 was 316 nM (active).
With `COc1cccc(CNC(=O)CCNC(=O)Cn2ccc3ccccc3c2=O)c1`, the AC50 result is “inactive”.
On to `CC(=O)N(C[C@@H](C)C(=O)O)c1c(I)cc(I)c(N)c1I`, for which the activity, negative = inhibition is -29.6% [at 25.6 µM] (inactive).
On to `CCC(C)c1ccc(Nc2ncccc2C#N)cc1` (configuration not stated), for which the AC50 was 4470 nM (active).
With `COC(=O)CN(c1ccc(OC)cc1)S(=O)(=O)c1c(C)noc1C`, the AC50 was 5010 nM (active).
As to `N[C@@H](Cc1ccc(O)c(O)c1)C(=O)O`, the AC50 result was “inactive”.
With `O=Nc1c(O)n(Cc2cccc(Cl)c2)c2ccccc12`, the AC50 is 3550 nM (active).
On to `CO[C@@H]1/C=C\O[C@@]2(C)Oc3c(C)c(O)c4c(c3C2=O)C(=N[C@H]2CC[C@H](O)O[C@@H]2C)C=C(NC(=O)/C(C)=C\C(=O)[C@@H]2C[C@@H]2[C@@H](O)[C@H](C)[C@@H](O)[C@H](C)[C@H](OC(C)=O)[C@@H]1C)C4=O`, for which the AC50 was 2510 nM (active).
Still for that read-out and setting: in the case of `Nc1c2c(nc3ccccc13)CCCC2` it was “inactive”; in that of `Cc1ccc(N2C(=O)C(Cl)=C(NCc3ccccc3)C2=O)c(C)c1`, 3160 nM (active).
With `CC(C)(C)n1nc(-c2ccc(Cl)cc2)c2c(N)ncnc21`, the AC50 is 2000 nM (active).
Take `O=C(O)c1c(Cl)c(Cl)c(Cl)c(Cl)c1C(=O)Nc1ccc2cn[nH]c2c1`: the activity, negative = inhibition is -27.8% [at 11.4 µM] (inactive).
`O=[N+]([O-])c1ccc(CS(=O)Cc2ccccc2)cc1` (configuration not stated): the AC50 was 1260 nM (active).
With `Nc1ccc(C(=O)NCC(=O)O)cc1`, the activity, negative = inhibition was 5.57% [at 25.6 µM] (inactive).
Take `O=C(O)c1nnsc1-c1ccc(-c2snnc2C(=O)O)cc1`: the activity, negative = inhibition was -40.8% [at 11.4 µM] (inactive).
Turning to `CCCCCOC(=O)CSc1nnc(-c2ccccc2)c(=O)[nH]1`, the AC50 is 8910 nM (active).
Same read-out and setting: in the case of `CC(=O)OCCCN1c2ccccc2Nc2nnc(-c3ccccc3)cc21` it was 7080 nM (active).
Take `CC[N+](C)(CC)CCC[n+]1c(-c2ccccc2)c2cc(N)ccc2c2ccc(N)cc21`: the AC50 is 1580 nM (active).
As for `O=c1c2ccccc2nnn1CSc1ccc2c(c1)OCCO2`, the AC50 was 1120 nM (active).
On the same count and under the same terms, as for `O=c1c2ccccc2nnn1CSc1nnnn1-c1ccccc1`, the figure is 7940 nM (active); as for `Cc1cc(C)c(C#N)c(OCC(=O)c2ccc(Br)cc2)n1`, 3160 nM (active).
The same measure, in the same setting: in the case of `C/C(=N\NC(=O)c1ccncc1)c1ccc2ccccc2c1O` it was 501 nM (active).
Still for that read-out and setting: in the case of `CC(C)NNC(=O)c1ccncc1` it was “inactive”; in that of `O=Nc1c(O)n(Cc2ccc(Cl)c(Cl)c2)c2ccccc12`, 891 nM (active).
On to `CCC/C=C(\CCC)C(NC(=O)c1cccs1)c1ccc(C(=O)OC)cc1` (configuration not stated), for which the AC50 is 794 nM (active).

The term AC50 denotes the concentration at which the activity in the assay is half-maximal.
